# Compounds without any hit were thinned out: in the full panel of roughly 83,000, 20% have a hit.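 Method: cells in 96-well plates; compound added at one concentration; 48 h incubation; percent growth measured; values under 10 scored active.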 A number with no mark means an inactive call. The source made the active and inactive calls.
# Columns and labels:
# Experiment in all cases: NCI-60 one-dose screen, 48 h (100 = growth as untreated, 0 = no growth, -100 = all killed)
# Settings in all cases: 10 µM unless noted
# [1] = tested on: NCI-H23 lung
# [2] = tested on: NCI-H226 lung
# [3] = tested on: NCI-H322M lung
# [4] = tested on: HOP-62 NSCLC
# [5] = tested on: NCI-H460 lung
# [6] = tested on: HOP-92 NSCLC
# [7] = tested on: NCI-H522 lung
# [8] = tested on: A549/ATCC NSCLC
# [9] = tested on: 786-0 renal
# [10] = tested on: COLO 205 colon
# [11] = tested on: DU-145 prostate
# [12] = tested on: K-562 leukemia
# [13] = tested on: MALME-3M melanoma
# [14] = tested on: MDA-MB-231 breast
# [15] = tested on: RXF 393 renal
# [16] = tested on: SF-268 CNS
# [17] = tested on: SF-295 CNS
# [18] = tested on: SF-539 CNS
# [19] = tested on: UACC-257 melanoma
Structure (SMILES),growth [1],growth [2],growth [3],growth [4],growth [5],growth [6],growth [7],growth [8],growth [9],growth [10],growth [11],growth [12],growth [13],growth [14],growth [15] [%],growth [16],growth [17],growth [18],growth [19]
O=[N+]([O-])c1cccc(/C=C/c2ccccn2)c1,76.1%,74.9%,134%,73.2%,91%,34.7%,72.1%,73.5%,53.3%,105%,78.3%,67.4%,114%,87.3%,69.3,76.9%,71.1%,68.6%,102%
Cc1nc(Nc2cccc(NC(=O)Nc3ccc(Cl)cc3)c2)c2ccccc2n1,96%,90.4%,89.7%,107%,70.5%,90.7%,68.6%,91.6%,96.1%,103%,91.7%,67.6%,87.3%,86.4%,–,102%,88.2%,94.6%,101%
COc1ccc(/C(C)=C(\c2ccc(Cl)cc2)c2ccc(OCCCN(C)C)cc2)cc1F,78.1%,98%,67.6%,52.8%,-3.98% (active),92%,77%,57.2%,62.2%,7.6% (active),73.5%,-0.587% (active),17.2%,73.7%,–,81.8%,53.5%,44.9%,17.1%
C=CCO[C@H]1CO[C@H]2[C@@H]1OC[C@@H]2Oc1ccc(Nc2ccnc(Nc3ccc(O[C@H]4CO[C@H]5[C@@H]4OC[C@@H]5OCC=C)c(Cl)c3)n2)cc1Cl,-47.8% (active),86.7%,-56.6% (active),-25.5% (active),-74% (active),83.3%,-29.9% (active),-60.7% (active),-88.2% (active),29.2%,-50.2% (active),-32.4% (active),-95.8% (active),-92.8% (active),–,-61.6% (active),-77.8% (active),-87.5% (active),107%
CC(C)c1ccc(NC(=O)Cc2ccc(Nc3ncnc4cc(-c5cnn(CCN(C)C)c5)ccc34)cc2)cc1,-61.7% [30 µM] (active),50.6% [30 µM],-99.7% [30 µM] (active),-0.67% [30 µM] (active),-90.5% [30 µM] (active),-45.3% [30 µM] (active),-45.3% [30 µM] (active),-35.7% [30 µM] (active),-59.1% [30 µM] (active),-46.7% [30 µM] (active),-97.5% [30 µM] (active),-34.9% [30 µM] (active),-88.7% [30 µM] (active),-77.8% [30 µM] (active),–,-62.3% [30 µM] (active),-61.9% [30 µM] (active),-88.8% [30 µM] (active),54.7% [30 µM]
CCCCN(Cc1ccc(C(=O)NO)cc1)C(=O)Nc1ccc(OCCCCCCCCCn2cc(CCCCC(=O)N[C@H](C(=O)N3C[C@H](O)C[C@H]3C(=O)NCc3ccc(-c4scnc4C)cc3)C(C)(C)C)nn2)cc1,33.4%,46.1%,63.7%,39.7%,11.6%,-11.4% (active),19.5%,86.8%,69.8%,36.9%,50.8%,16.2%,23.8%,59.6%,–,36.2%,92%,32%,60%
COc1ccc(C(=O)/C=C/c2cc3c(c(OC)c2)OCC(=O)N3)cc1,58.5%,87.6%,87.8%,87.4%,9.81% (active),39.5%,46.4%,78%,14.5%,77%,-20.7% (active),7.5% (active),88.4%,67.7%,49.7,21.4%,88.7%,7.09% (active),91.6%
COc1ccc(/C=C2\COc3ccc(O)cc3C2=O)c(OC)c1,83.4%,104%,86.5%,56.3%,40.6%,79.5%,39.1%,51.6%,91.2%,108%,65.8%,12.4%,60.9%,60.9%,–,70.2%,80.1%,57.5%,74.8%
C/C(Cc1ccc(Cl)cc1)=C(/c1ccc(Cl)cc1)c1ccc(OCCN(C)C)cc1,73.2%,104%,91.2%,99.2%,-46.9% (active),72%,80.6%,57.8%,61.7%,-59.2% (active),62.3%,-4.72% (active),37.1%,74.1%,–,85.6%,97.2%,66.7%,71.3%
O=C(CCc1nc(-c2cccc(Cl)c2)no1)Nc1ccccn1,89.2%,89.8%,108%,124%,103%,82.3%,84.5%,111%,96.3%,117%,109%,87.5%,91.7%,95.6%,–,104%,94%,96.6%,114%
O=C1c2ccccc2C(=O)c2cc(Cn3cc[n+](Cc4ccc5ccccc5c4)c3)ccc21,75.6%,83.3%,91%,107%,94%,47.8%,38.9%,110%,98.8%,58.6%,115%,32.5%,66.5%,81.4%,–,72.5%,94.9%,84.1%,56.1%
COc1ccc(/C(C)=C(\c2ccc(Cl)cc2)c2ccc(OCCN3CCCC3)cc2)cc1F,55.1%,69.3%,62.2%,-17.6% (active),-55.6% (active),65.8%,71.1%,42.2%,4.18% (active),-40.6% (active),49.6%,-1.68% (active),-38.2% (active),36.7%,–,54.7%,-42.9% (active),3.19% (active),2.99% (active)
CCCCNC(=O)NS(=O)(=O)c1ccc(N2N=C(c3ccc(C)cc3C)CC2c2ccc(N(C)C)cc2)cc1 (stereo not given),69.5%,82.9%,87.4%,88.6%,39.2%,71.5%,50%,40.6%,53.1%,75.6%,84.8%,44.4%,101%,80.1%,79.5,79.9%,–,62.6%,66.1%
COc1ccc(/C(C)=C(\c2ccc(Cl)cc2)c2ccc(OCCN3CCCCC3)cc2)cc1F,48.1%,77%,76.1%,16.8%,7.34% (active),59.6%,65.5%,53%,2.47% (active),5.95% (active),63.3%,1.56% (active),-27.2% (active),49.5%,–,63.5%,-19.7% (active),4.69% (active),24.6%
Cc1nc(Nc2ccc(NC(=S)Nc3ccccc3)cc2)nc2nc(Nc3ccc(S(=O)(=O)O)cc3)[nH]c(=O)c12,95.8%,123%,122%,105%,108%,75.7%,86.9%,111%,103%,113%,145%,71%,104%,94.4%,–,106%,113%,132%,136%
CCCCS(=O)(=O)Oc1ccc(-c2nc(C)c(C(=O)OCC)s2)cc1C=O,84%,87.1%,86.7%,68.4%,58.7%,69.5%,58.3%,101%,74.4%,106%,61.4%,13.7%,75.1%,76.7%,–,79.3%,67.5%,58%,96.2%
